Many of the other results were omitted from the sample, so hits are more common in it than they were.
ROC1-CUL1 inh – inhibitors of human ROC1-CUL1 ubiquitin ligase activity | E3 ubiquitin-protein ligase RBX1 (Homo sapiens) + Cullin-1 (Homo sapiens), P62877+Q13616 | in vitro K48 di-Ub FRET, acceptor:donor ratio, 45 min | inhibition, % at 10 µM | 140,000 tested, 0.6% active | AID 1347404, 2020; in the data active means inhibition above about 25%
Target sequence (P62877 whole entry, looked up): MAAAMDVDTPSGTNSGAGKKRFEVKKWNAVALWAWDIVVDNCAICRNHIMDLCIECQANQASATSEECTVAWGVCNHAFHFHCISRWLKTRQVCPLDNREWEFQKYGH
Target sequence (Q13616 whole entry, looked up): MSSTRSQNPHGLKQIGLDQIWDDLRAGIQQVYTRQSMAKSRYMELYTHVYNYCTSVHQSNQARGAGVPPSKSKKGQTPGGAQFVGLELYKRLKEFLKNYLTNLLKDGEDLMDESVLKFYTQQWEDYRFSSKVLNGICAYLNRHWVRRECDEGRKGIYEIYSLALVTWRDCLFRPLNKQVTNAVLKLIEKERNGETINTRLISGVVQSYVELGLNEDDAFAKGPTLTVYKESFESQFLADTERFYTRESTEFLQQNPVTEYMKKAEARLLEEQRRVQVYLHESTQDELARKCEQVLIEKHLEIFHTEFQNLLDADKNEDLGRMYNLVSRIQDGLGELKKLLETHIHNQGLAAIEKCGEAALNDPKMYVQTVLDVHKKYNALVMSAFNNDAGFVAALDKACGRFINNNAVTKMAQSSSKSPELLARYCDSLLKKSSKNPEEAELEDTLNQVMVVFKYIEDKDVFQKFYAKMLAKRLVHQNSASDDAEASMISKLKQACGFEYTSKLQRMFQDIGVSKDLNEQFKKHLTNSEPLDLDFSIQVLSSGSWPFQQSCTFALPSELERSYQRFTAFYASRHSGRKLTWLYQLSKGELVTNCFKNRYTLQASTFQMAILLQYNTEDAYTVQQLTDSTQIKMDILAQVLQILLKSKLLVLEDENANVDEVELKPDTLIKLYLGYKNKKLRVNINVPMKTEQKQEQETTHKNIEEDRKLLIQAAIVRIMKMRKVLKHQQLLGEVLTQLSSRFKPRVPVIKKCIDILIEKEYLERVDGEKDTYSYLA
* = called active by the depositor.

SMILES	ROC1-CUL1 inh
COc1ccc(N=C2SC(=Nc3ccccc3)C(=Nc3ccccc3)N2c2ccc(OC)cc2)cc1	3.2
CC(=O)Oc1c(/C=C(\C#N)C(N)=O)[nH]c2ccccc12	46.8*
COC(=O)c1ccc(/C=c2\sc3n(c2=O)C(c2ccc(Cl)cc2Cl)C2=C(N=3)c3ccccc3CC2)cc1 (stereo not drawn)	-5.6
CCCCCCCC(=O)Nc1ccc(N(C)C)cc1	-0.7
CCN1C(=O)/C(=C/c2ccc(-c3ccc(Cl)c(C(=O)O)c3)o2)C(=O)NC1=S	87.1*
Cc1ccc(N2C(=O)/C(=C/c3cc(C)n(C(C)C)c3C)C(=O)NC2=S)c(C)c1	-7.1
S=c1[nH]nc(-c2ccccc2)n1/N=C/c1cc(Br)c(I)o1	-6.3
O=C1NN(c2ccc(I)cc2)C(=O)/C1=C\c1cc(Br)ccc1O	28.9*
Cc1c(Cc2c(C)n(CCO)c(=O)n(C)c2=O)c(=O)n(C)c(=O)n1CCO	3.3
CCOc1ccc(/C=C/C(=O)C2=CC(Br)=CCC(=NC)C2=O)cc1	8.2
Oc1ccc(NCc2ccc(Br)cc2)cc1	75.8*
Cc1ccsc1/C=N\NC(=O)COc1cc(Cl)ccc1Cl	2.0
O=C(O)c1ccnc(SCC(=O)c2ccccc2)c1	6.3
CC(C)OC(=O)c1cccc(NC(=O)Cn2nnc3sc4c(c3c2=O)CCCC4)c1	4.6
CCOC(=O)c1c(-c2ccc(C)cc2)csc1NC(=O)Cc1ccc([N+](=O)[O-])cc1	3.7
CC(C)(C)c1cc(/C=C2\N=C(SCc3ccccc3Cl)SC2=O)cc(C(C)(C)C)c1O	4.8
CCc1ccccc1N1C(=O)/C(=C/c2cccn2-c2ccc(Cl)cc2)C(=O)NC1=S	36.4*
O=C1NN(c2ccc(I)cc2)C(=O)/C1=C\c1ccccc1	2.6
CCCCCCCC1=NN2C(=N)/C(=C/c3ccc(-c4cccc(C(=O)O)c4)o3)C(=O)N=C2S1	96.8*
COc1cc(/C=C2/C(=O)NN(c3ccc(F)cc3)C2=O)cc(Cl)c1O	-3.1
CCN(CC1CCN(C2CCN(C)CC2)CC1)C(=O)CCC(=O)c1ccccc1	-2.9
O=C(N/N=C/c1ccc(Cl)cc1Cl)c1ccc(O)c(O)c1	3.8
O=C(CSc1n[nH]c(-c2ccc(Br)cc2)n1)c1ccc([N+](=O)[O-])cc1	-0.1
COc1cc(-c2cccc(-c3ccn(Cc4cc(C)on4)n3)c2)ncn1	6.7
O=C(CCC1(c2ccccc2)OCCO1)N/N=C/c1c[nH]c2ccccc12	-0.8
SMILES	ROC1-CUL1 inh
COc1cc(/C=C2\C(=O)NN(c3ccc(C)cc3)C2=O)cc(Br)c1O	12.0
O=S(=O)(Cc1cccc(Cl)c1)Nc1c(F)cccc1F	-5.7
O=C1NC(=S)N(c2cccc(F)c2)C(=O)/C1=C/c1cccn1-c1cccc(C(F)(F)F)c1	6.8
Cc1ccccc1C(=O)N1CCN(C2NS(=O)(=O)C3CCCCC23)CC1 (stereo not drawn)	-6.3
C=CCN1C(=O)N=C(Cc2ccc(-c3cccc(Br)c3)o2)C1=O	-1.0
COc1cc(NC(C)=O)c(-c2c(NC(C)=O)cc(OC)c(OC)c2OC)c(OC)c1OC	5.0
CCCC(C)NC(=O)C1CCN(C(=O)c2ccccc2F)CC1 (stereo not drawn)	3.8
COc1ccc(Cl)cc1/C=C1\C(=O)NC(=S)N(c2ccc(C)cc2C)C1=O	1.5
Cn1nnnc1Sc1ccc([N+](=O)[O-])cc1Cl	-4.1
O=C1S/C(=C\c2ccc(Cl)cc2)C(=O)N1Cc1ccccc1	3.5
CC(=O)N=C1CC(=NS(=O)(=O)c2ccc(C)cc2)CC(=NC(C)=O)C1=O	-1.0
Cn1c(O)c(C=C2C=Nc3ccccc32)sc1=Nc1ccc(C(=O)O)cc1	6.7
O=C1C(Br)=CC2=C(c3ccccc3C(=O)O)C3C=C(Br)C(=O)C(Br)C3OC2=C1Br (stereo not drawn)	116.6*
O=C(Cn1nnnc1CN1CCCCCC1)NCC1(c2ccccc2)CCOCC1	4.5
O=C(Nc1cccc(-c2nc3ccccc3s2)c1)c1cccc(C(F)(F)F)c1	1.0
O=C(c1coc(COc2cccc3cccnc23)n1)N1CC[C@@H]2CCCC[C@H]2C1	56.6*
Cc1ccc(C=C2C(=O)N(c3ccccc3)C(=O)N(c3ccccc3)C2=O)cc1	-7.2
COc1ccccc1N1C(=O)C2ON(c3ccc(Cl)cc3)C(c3ccc(O)cc3)C2C1=O (stereo not drawn)	8.5
Cc1cc(N=C2NC(=O)/C(=C\c3ccc(Br)o3)S2)ccc1Cl	4.0
CN=C1CC=C(Br)C=C(C(=O)/C=C/c2cccc(OC)c2)C1=O	44.1*
COc1ccc(C(=O)Nc2ccc3c(c2)C(=O)N(C2CCCCC2)C3=O)cc1	11.1
COc1ccccc1N1CCC(NC2COc3ccccc3C2)CC1 (stereo not drawn)	2.0
CO/C=C\C=C/c1nnn(-c2ccc(Cl)cc2)n1	38.0*
O=c1/c(=C\c2cccs2)sc2n1C(c1cccc(F)c1)C1=C(N=2)c2ccccc2CC1 (stereo not drawn)	1.9
C=CCOc1ccc(C(=O)C2C(=O)C(=O)N(c3ccccn3)C2c2cccc(Br)c2)cc1 (stereo not drawn)	-6.3
SMILES	ROC1-CUL1 inh
COc1cc(/C=C2/C(=O)NN(c3ccc(Br)cc3)C2=O)cc(Br)c1OC	7.1
Cc1ccc(N2C(=O)/C(=C/c3cn(CC(=O)O)c4ccccc34)C(=O)NC2=S)c(C)c1	54.3*
Cc1nnc(N2C(=O)C(=O)C(C(=O)c3cc4ccccc4o3)C2c2cccc(Oc3ccccc3)c2)s1 (stereo not drawn)	34.8*
CCOc1cc(Cl)c(C(c2c(C)n(C)n(-c3ccccc3)c2=O)c2c(C)n(C)n(-c3ccccc3)c2=O)cc1OCC	0.3
Cc1cccc(N2C(=O)/C(=C/c3cccn3-c3ccc(Cl)cc3)C(=O)NC2=S)c1C	-1.6
CCOC(=O)C1=C(C)N=c2s/c(=C\c3ccc4c(c3)OCO4)c(=O)n2C1c1ccc(OC)cc1 (stereo not drawn)	10.4
Cc1ccc(N2C(=O)/C(=C/c3ccc(C(=O)O)cc3)SC2=S)cc1C	-3.4
Cc1ccc(N2C(=O)/C(=C/c3cc(C)n(-c4cccc(C(=O)O)c4)c3C)C(=O)N(C)C2=S)cc1	33.8*
COCCCn1c(-c2ccc(S(=O)(=O)N3CCCC3)cc2)csc1=Nc1ccccc1	10.4
O=C(C1CCC1)N1CCN(S(=O)(=O)c2cccs2)CC1	4.8
O=C(Oc1ccccc1C(=O)Oc1ccccc1)c1ccc(Cl)cc1Cl	-0.4
CN(C)CCN1C(=O)CC(CC(=O)N2CCC(N3CCOCC3)CC2)(c2ccccc2Cl)C1=O (stereo not drawn)	3.7
COC(=O)c1ccc(N2NC(=O)/C(=C/c3ccc(-c4ccc(Cl)c(C(=O)O)c4)o3)C2=O)cc1	35.3*
CC(CCc1nc2ccccc2o1)C1CCC2C3CC[C@@H]4CC(OCCC(=O)O)CC[C@]4(C)C3CC[C@]12C (stereo partly drawn)	39.5*
O=C1NN(c2ccc(Cl)cc2)C(=O)/C1=C\c1cc(I)cc(I)c1O	-11.3
O=C1NN(c2ccc(F)cc2)C(=O)/C1=C\c1ccc(F)cc1	-0.8
CC(C)NS(=O)(=O)c1cccnc1Cl	-12.4
CCOC(=O)c1c(C)sc(-c2c(-c3ccc4c(c3)OCCO4)[nH]c3c2c(=O)n(C)c(=O)n3C)c1O	33.2*
FC(F)(F)c1ccc2nc(-c3ccc(I)cc3)cn2c1	-7.5
O=C(O)CN1C(=O)/C(=C2\SC(=S)N(C(Cc3ccccc3)C(=O)O)C2=O)c2ccccc21 (stereo not drawn)	4.1
CC(C)NCC1(O)CCCN(Cc2ccc(F)cc2)C1=O (stereo not drawn)	-3.3
COC(=O)c1ccc2ncccc2c1	-16.5
COc1cccc(C(=S)NCS(=O)(=O)c2ccc(C)cc2)c1	-4.7
CCCCn1c(=O)c2c(nc3oc(C)c(C)n32)n(C)c1=O	-2.4
Cc1cccc(NC(=O)CSc2n[nH]c(-c3cccc(C)c3)n2)c1	2.5
O=C1Nc2c(cc([N+](=O)[O-])cc2[N+](=O)[O-])C(=O)C1(Cl)Cl	21.2
Cc1n[nH]c(=O)c2nn(-c3ccc(Cl)cc3)c(C)c12	-3.4
CCOc1ccc(-c2nc(SCC(=O)c3ccccc3)n[nH]2)cc1	-2.5
